The text below walks through data of PubChem BioAssay.

Test [1] in a line: anti-His antibody binders, primary screen, artefact control for SMM control protein annotation, biochemical, small-molecule microarray, 635 nm fluorescence (AID 1128).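 Note: score merges feature fluorescence with signal-to-noise for each printed compound spot.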 The note with it: anti-His Alexa647 antibody binding, higher = more signal.
The subject of test [2] is Human papillomavirus type 1a E7 protein (residues 1-88). The test is described as follows: HPV1a E7 small-molecule binders, primary screen, biochemical, small-molecule microarray, residues 1-88, 635 nm (AID 1129). Particulars: small-molecule microarray binding, fluorescence 635 nm; higher = more signal.
For test [3], the target named is Focal adhesion kinase 1 (Homo sapiens) (UniProt Q05397). The test is described as follows: small-molecule microarray binders of FAK, primary screen, biochemical, 635/667 nm fluorescence, BSA, DTT (AID 1130).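 Note: composite of spot emission at 667 nm and signal to noise over triplicate slides.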 The note with it: PTK2 binding, 635 nm fluorescence, higher = more signal.
Sequence of Focal adhesion kinase 1 (Homo sapiens) (Q05397 whole entry, looked up): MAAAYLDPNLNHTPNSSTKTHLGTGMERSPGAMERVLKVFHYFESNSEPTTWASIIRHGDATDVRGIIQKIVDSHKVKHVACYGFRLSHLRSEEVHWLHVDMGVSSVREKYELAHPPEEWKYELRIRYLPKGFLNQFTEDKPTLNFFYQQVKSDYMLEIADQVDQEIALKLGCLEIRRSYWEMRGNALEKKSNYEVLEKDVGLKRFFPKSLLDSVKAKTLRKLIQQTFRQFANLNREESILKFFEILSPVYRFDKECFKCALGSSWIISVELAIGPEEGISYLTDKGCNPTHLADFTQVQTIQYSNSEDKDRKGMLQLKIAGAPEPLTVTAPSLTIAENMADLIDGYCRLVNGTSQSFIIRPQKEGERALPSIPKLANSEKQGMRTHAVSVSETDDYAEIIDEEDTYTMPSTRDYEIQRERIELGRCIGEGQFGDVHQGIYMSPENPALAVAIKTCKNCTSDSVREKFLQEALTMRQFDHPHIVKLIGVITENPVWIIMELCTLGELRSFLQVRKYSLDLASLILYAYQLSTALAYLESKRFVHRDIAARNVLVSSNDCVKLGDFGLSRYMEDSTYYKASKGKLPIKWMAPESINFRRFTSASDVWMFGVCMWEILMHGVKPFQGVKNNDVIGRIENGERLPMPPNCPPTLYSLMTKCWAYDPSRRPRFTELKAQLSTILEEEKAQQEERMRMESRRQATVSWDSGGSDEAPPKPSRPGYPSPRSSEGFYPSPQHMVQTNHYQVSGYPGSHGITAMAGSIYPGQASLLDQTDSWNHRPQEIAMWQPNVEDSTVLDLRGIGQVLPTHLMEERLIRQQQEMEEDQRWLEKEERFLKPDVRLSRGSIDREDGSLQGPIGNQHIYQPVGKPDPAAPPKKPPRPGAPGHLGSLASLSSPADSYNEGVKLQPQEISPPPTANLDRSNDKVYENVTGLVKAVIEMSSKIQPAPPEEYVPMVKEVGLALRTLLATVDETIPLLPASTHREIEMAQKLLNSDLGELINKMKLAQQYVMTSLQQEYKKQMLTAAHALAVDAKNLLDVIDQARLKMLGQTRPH
The test system of test [4] is Fibrinogen (Alexa647-labelled). Nature of the test: fibrinogen binders on compound microarrays, profiling panel, artefact control for SMM control-protein annotation, biochemical, small-molecule microarray, 635/667 nm fluorescence (AID 1131).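 Note: z-score merges 667 nm fluorescence with per-spot signal-to-noise over triplicate slides.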 The note with it: fibrinogen-A647 binding fluorescence, higher = more signal.
Test [5] has as its target Follistatin (Homo sapiens) (UniProt P19883). The test is described as follows: follistatin binders on small-molecule microarrays, primary screen, biochemical, small-molecule microarray, 635/667 nm fluorescence (AID 1132). The note with it: FST binding, 635 nm fluorescence, higher = more signal.
The target of test [6] is Fibroblast growth factor 2 (Homo sapiens) (UniProt P09038). The test is described as follows: FGF2 binders on small-molecule microarrays, primary screen, biochemical, small-molecule microarray, 635/667 nm fluorescence (AID 1133). Particulars: small-molecule microarray binding, FGF2, fluorescence 635/667; higher = more signal.
Sequence of Fibroblast growth factor 2 (Homo sapiens) (P09038 whole entry, looked up): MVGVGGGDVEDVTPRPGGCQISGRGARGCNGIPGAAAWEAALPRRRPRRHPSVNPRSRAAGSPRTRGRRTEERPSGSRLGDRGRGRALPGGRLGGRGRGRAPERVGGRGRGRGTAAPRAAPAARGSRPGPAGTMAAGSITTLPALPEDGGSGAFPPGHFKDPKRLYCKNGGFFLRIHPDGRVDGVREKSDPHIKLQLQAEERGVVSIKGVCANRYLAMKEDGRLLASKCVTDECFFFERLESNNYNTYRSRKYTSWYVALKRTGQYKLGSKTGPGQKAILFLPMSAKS
Test [7] in a line: mitochondrial membrane potential change in A549 cells, profiling panel, cell-based, JC-1 fluorescence, basal, 24 h, 100 nL (AID 1138).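 Note: A549 lung adenocarcinoma cells under basal conditions with no added stimulus; test concentration not given here.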 The note with it: higher = more signal.
In the next test the test system is Lefty1. Nature of the test: Lefty1 binders on small-molecule microarrays, primary screen, biochemical, small-molecule microarray, 635/667 nm fluorescence (AID 1139). Particulars: small-molecule microarray binding, fluorescence 635/667; higher = more signal.
Test [8] relates to wheat germ agglutinin (Triticum aestivum), Alexa647-labelled. Nature of the test: wheat germ agglutinin binders on compound microarrays, profiling panel, artefact control for SMM control-protein annotation, biochemical, small-molecule microarray, 635/667 nm fluorescence (AID 1140).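 Note: score merges 667 nm feature emission with signal to noise over triplicate slides.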 Particulars: WGA-A647 binding, 635 nm fluorescence, higher = more signal.
The target of test [9] is Luciferin 4-monooxygenase (Photinus pyralis) (UniProt P08659). The test is described as follows: firefly luciferase enzyme inhibitors, primary screen, biochemical, luminescence, purified enzyme, 2006 set (AID 1141).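 Note: cell-free assay with purified firefly luciferase at 100 ng per well in PBS; test concentration not given here.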 Particulars: SteadyGlo luminescence, 30 min, higher = more signal, called active from +8 up or from −8 down.
Sequence of Luciferin 4-monooxygenase (Photinus pyralis) (P08659 whole entry, looked up): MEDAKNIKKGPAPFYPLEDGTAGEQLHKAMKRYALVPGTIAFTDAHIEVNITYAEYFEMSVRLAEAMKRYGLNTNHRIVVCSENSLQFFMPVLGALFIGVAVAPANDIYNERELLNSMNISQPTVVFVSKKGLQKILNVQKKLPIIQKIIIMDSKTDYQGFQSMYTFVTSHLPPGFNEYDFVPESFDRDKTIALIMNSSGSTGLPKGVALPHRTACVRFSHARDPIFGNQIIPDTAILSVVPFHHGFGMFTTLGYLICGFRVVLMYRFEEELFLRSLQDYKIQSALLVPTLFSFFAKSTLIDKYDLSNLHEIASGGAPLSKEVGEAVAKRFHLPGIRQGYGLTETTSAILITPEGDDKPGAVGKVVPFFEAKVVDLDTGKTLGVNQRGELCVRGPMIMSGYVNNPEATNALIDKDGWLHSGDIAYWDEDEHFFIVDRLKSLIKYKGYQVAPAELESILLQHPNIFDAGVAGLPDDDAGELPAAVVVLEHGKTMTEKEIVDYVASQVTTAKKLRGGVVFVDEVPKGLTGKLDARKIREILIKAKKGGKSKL
Test [10] relates to Wnt5a (protein binding on small-molecule microarray). Nature of the test: Wnt5a binders on small-molecule microarray, primary screen, biophysical, 635/667 nm fluorescence (AID 1142).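 Note: fluorescence read at 667 nm with signal to noise per printed feature.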 The note with it: 635 nm fluorescence, higher = more signal.
A short description of test [11]: cell viability in Huh7 cells, primary screen, cytotoxicity control for HCV replication inhibitor project, CellTiter-Glo luminescence, basal, 48 h (AID 1143).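 Note: Huh7 hepatoma cells carrying a hepatitis C replication reporter with no stimulus; test concentration not given here.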 Particulars: Huh7 HCV replicon, higher = more signal, called active from +8 up or from −8 down.
A short description of test [12]: P. aeruginosa biofilm formation inhibitors, primary screen, PAO1 strain, BacTiter-Glo luminescence, LB-PBS (AID 1144). The note with it: 12 h, higher = more signal.
The nature of test [13]: CREB reporter modulators without forskolin, primary screen, cell-based, PC12, CRE-LacZ reporter, unstimulated (AID 1145). Particulars: no forskolin, luminescence, 4.5 h, higher = more signal, called active from +8 up or from −8 down.
A short description of test [14]: CREB reporter modulators under forskolin, primary screen, cell-based, PC12, CRE-LacZ reporter, forskolin-stimulated (AID 1146).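 Note: PC12 cells with 6xCRE LacZ reporter stimulated by forskolin 10 µM; beta-galactosidase reporter signal reflecting CREB driven transcription.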 The note with it: luminescence, 4.5 h, higher = more signal, called active from +8 up or from −8 down.
Test [15] deals with Streptavidin (Streptomyces avidinii) (UniProt P22629). The test is described as follows: streptavidin binders on small-molecule microarray, primary screen, artefact control for SMM compound annotation, biophysical, 635/667 nm fluorescence (AID 1147).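 Note: signal reflects streptavidin binding to arrayed compounds as a control protein.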 Particulars: streptavidin binding, higher = more signal.
Sequence of Streptavidin (Streptomyces avidinii) (P22629 whole entry, looked up): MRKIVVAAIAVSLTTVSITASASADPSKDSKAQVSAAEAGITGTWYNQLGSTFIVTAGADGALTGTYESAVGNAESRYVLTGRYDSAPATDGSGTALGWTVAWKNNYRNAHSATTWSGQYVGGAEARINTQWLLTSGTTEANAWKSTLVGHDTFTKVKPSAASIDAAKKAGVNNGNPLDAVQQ
The nature of test [16]: small-molecule binders of probe aInhba, primary screen, biochemical, small-molecule microarray, 635/667 nm fluorescence (AID 1148).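 Note: score merges 667nm spot fluorescence with signal-to-noise for antibody binding to printed compounds.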 The note with it: higher = more signal.
Test [17] addresses Torsin-1A (Homo sapiens) (UniProt O14656). Nature of the test: torsin A binders from cell lysate, primary screen, small-molecule microarray, wild-type, 635/667 nm (AID 1149). Particulars: COS7 hTOR1A-WT lysate, 635 nm fluorescence, higher = more signal.
Test [18] has the same target. Nature of the test: small-molecule binders of mutant TOR1A in lysate, primary screen, cell lysate, small-molecule microarray, COS7 lysate, 635/667 nm fluorescence (AID 1150).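 Note: score pools 667 nm emission and signal to noise measuring lysate protein binding.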 Particulars: COS7 hTOR1A mutant lysate, 635 nm fluorescence, higher = more signal.
For test [19], the system named is Sonic hedgehog protein (Shh). The test is described as follows: small-molecule binders of Shh protein, primary screen, biochemical, small-molecule microarray, 635/667 nm fluorescence (AID 1151).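 Note: Shh protein binding to compounds spotted on small-molecule microarray slides; score combines spot fluorescence intensity with signal-to-noise across triplicate slides.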 Particulars: small-molecule microarray binding, 635 nm fluorescence; higher = more signal.

Active and inactive are the calls of the source. Unless noted, the rule behind the calls is not given here.

Sequence of Torsin-1A (Homo sapiens) (O14656 whole entry, looked up): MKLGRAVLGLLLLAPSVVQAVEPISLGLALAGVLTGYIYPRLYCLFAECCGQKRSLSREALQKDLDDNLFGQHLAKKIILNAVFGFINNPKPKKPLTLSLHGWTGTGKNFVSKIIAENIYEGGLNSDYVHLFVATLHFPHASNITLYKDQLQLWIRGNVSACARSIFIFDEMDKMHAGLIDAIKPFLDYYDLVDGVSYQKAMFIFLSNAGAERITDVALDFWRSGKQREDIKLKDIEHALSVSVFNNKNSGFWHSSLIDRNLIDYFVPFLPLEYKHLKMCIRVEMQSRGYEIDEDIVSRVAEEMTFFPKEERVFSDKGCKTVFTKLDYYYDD
Sequence of Follistatin (Homo sapiens) (P19883 whole entry, looked up): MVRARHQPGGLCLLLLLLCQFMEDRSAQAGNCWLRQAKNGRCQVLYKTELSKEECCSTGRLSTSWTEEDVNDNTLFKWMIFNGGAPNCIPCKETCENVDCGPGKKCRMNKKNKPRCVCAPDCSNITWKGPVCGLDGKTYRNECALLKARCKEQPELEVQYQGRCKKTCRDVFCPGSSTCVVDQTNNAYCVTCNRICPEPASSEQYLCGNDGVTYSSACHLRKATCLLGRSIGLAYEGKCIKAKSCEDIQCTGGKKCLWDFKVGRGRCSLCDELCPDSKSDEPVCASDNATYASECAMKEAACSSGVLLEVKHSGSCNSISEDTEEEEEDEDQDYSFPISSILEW

As to `C#C[C@H](O[Si](C#CCCCCCC)(C(C)C)C(C)C)c1ccccc1`, the composite z-score is 0.272 in test [1]; 0.203 in [2]; -0.308 in [3]; -0.152 in test [4]; 0.481 in [5]; -0.471 in test [6]. In addition, the composite z-score in the test on Lefty1 is 0.605; in test [8], -0.174; in test [10], -0.348; in test [15], -0.0246; in test [16] it was -0.17; in the test with Torsin-1A (Homo sapiens) [17], 0.236. For the same compound, the composite z-score is 0.0769 in the test with Torsin-1A (Homo sapiens) [18] and -0.102 in test [19]. Also, the z-score was -0.562 in [7]; 1.25 (inactive) in test [9]; -0.0715 (inactive) in test [11]; 0.0625 (inactive) in test [12]; 0.353 (inactive) in test [13]; 0.262 (inactive) in test [14].
Turning to `C=C(C)[C@@H]1CC=C(C(O)C2C=CC3C(=O)N(Cc4ccccc4)C(=O)C3N2n2cnnc2)CC1` (stereo not given in full), the composite z-score in test [1] is -0.087; in test [2], -0.124; in test [3], 0.0147; in [4], 0.818; in test [5] it was 0.507; in test [6], -0.759. Besides, the composite z-score in the test with Lefty1 is 0.551; in test [8], 1.19; in [10], -0.0115; in [15], 0.258; in [16], 0.0314; in the test with Torsin-1A (Homo sapiens) [17] it was 0.0146. In addition, the results for the composite z-score (with Torsin-1A (Homo sapiens) [18]; in test [19]) were -0.388 and -0.408, respectively. In addition, the z-score in test [7] was -1.11; in test [9] it was 1.67 (inactive); in test [11], -4.22 (inactive); in test [12] it was -1.38 (inactive); in [13] it was 0.22 (inactive); in [14], -0.0578 (inactive).
Take `COc1ccc(C#Cc2ccc3c(c2)[C@]2(C(=O)N3)[C@H](c3ccc(OCCO)cc3)N3[C@H](c4ccccc4)[C@H](c4ccccc4)OC(=O)[C@H]3[C@@H]2C(=O)Nc2nc3ccccc3s2)cc1`: the composite z-score in [1] was 0.842; in test [2], 1.17; in [3], 0.862; in [4] it was 0.88; in test [5] it was 1.3; in [6], 1.28. Also, the composite z-score was 1.57 in the test with Lefty1; 0.764 in [8]; 0.603 in test [10]; 1.07 in test [15]; 0.143 in [16]; 1.15 with Torsin-1A (Homo sapiens) [17]. Besides, the composite z-score in the test with Torsin-1A (Homo sapiens) [18] amounted to 0.564; in test [19] it was 1. Besides, the z-score in test [7] was -2.06; in [9] it was -3.84 (inactive); in test [11] it was -2.92 (inactive); in test [12] it was -1.54 (inactive); in [13], 0.918 (inactive); in [14] it was -0.203 (inactive).
Take `CCOC(=O)C=Cc1cccc(OC)c1O`: the composite z-score was 0.447 in test [1]; -0.311 in [2]; -0.227 in [3]; 0.102 in test [4]; -0.248 in [5]; -1.13 in test [6]. Moreover, the composite z-score was -0.679 with Lefty1; 0.859 in test [8]; -0.811 in [10]; -0.432 in test [15]; -0.13 in [16]; -0.146 with Torsin-1A (Homo sapiens) [17]. The composite z-score is 0.141 with Torsin-1A (Homo sapiens) [18] and -0.8 in test [19]. The z-score is -1.37 in test [7]; -17.6 (active) in test [9]; -4.11 (inactive) in [11]; 1.91 (inactive) in test [12]; 0.182 (inactive) in test [13]; -0.791 (inactive) in test [14].
In the case of `C=C(C(=O)CC[C@@H](OC(C)=O)c1ccc(OCCO)cc1)C(C)C`, the composite z-score in [1] is 0.521; in [2], 0.0161; in test [3], 0.019; in [4] it was 0.933; in test [5], 0.627; in [6] it was 1.29. Moreover, the composite z-score with Lefty1 is -0.12; in [8] it was 0.0487; in test [10], 0.177; in test [15], -0.41; in [16], -0.148; with Torsin-1A (Homo sapiens) [17], 0.698. Moreover, the composite z-score with Torsin-1A (Homo sapiens) [18] stood at 1.02; in test [19], 0.0191. Also, the z-score in test [7] is -0.316; in test [9], -1.08 (inactive); in test [11], 0.118 (inactive); in test [12], -0.73 (inactive); in test [13], 1.68 (inactive); in test [14], 1.05 (inactive).
